Screening data from PubChem.
Shown are actives, neighbours in structure and some others; about 2.4% of the full set was active somewhere.
D2 ag-1 – human D2 receptor agonism in beta-arrestin assay; P14416; DiscoveRx PathHunter D2 beta-arrestin, luminescence, 90 min; 100% = 57 uM dopamine signal; activation, % (test concentration not listed); actives 0.084% (n = 360,000); AID 624465; in the data active = activation above about 40%; inconclusive = between about 15% and that limit
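DiscoveRx PathHunter D2 beta-arrestin cells (2,100/well) attached overnight, then compound-stimulated 90 min at 37 C in HBSS/10 mM HEPES/0.1% Tween-20 buffer; beta-galactosidase complementation read by luminescence after 1 h at ambient temperature. Dopamine 57 uM final (EC100) as control.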
D2 antag – D2 dopamine receptor (human) antagonism | P14416 | HEK293 TREx D2 cells, calcium flux, dopamine EC80 | inhibition, % at 10 µM | actives 2% (n = 340,000) | AID 485344; in the data active = inhibition above about 30%; inactive = below that, where a call was filed
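Dopamine at EC80 is the agonist stimulus; test compounds precede it by 180 s. Calcium flux read kinetically in a force-coupled, inducible HEK293 T-REx D2 cell line.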
D2 ag-2 – agonists of human D2 dopamine receptor; P14416; HEK293 T-REx D2 cells, calcium flux agonist mode; activation, % at 2 µM; actives 0.53% (n = 340,000); AID 485358;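 active = activation over 3 SD above normal in the single-dose calcium agonist read, cut at about 30% in these data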
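HEK293 Trex D2 cells, tetracycline-induced, o/n 30 C 5% CO2; no-wash Ca dye, RT 30–90 min; 10-cycle baseline, 23 nl cpd added, kinetic Ca read 180 s; agonist hits = positive Ca response.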
D2 PAM-1 – human D2 receptor positive allosteric modulation; P14416; AID 624464; DiscoveRx D2 beta-arrestin cells, luminescence, 90 min; 100% = 57 uM dopamine signal; actives 0.23% (n = 360,000); potentiation, % (concentration not given with the values); in the data active = potentiation above about 50%; inconclusive = mostly about 30% to 49%
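PathHunter beta-arrestin assay in DiscoveRx D2 cells. Compounds were added with an EC20 of dopamine (50 nM final) for 90 min at 37 deg C. Luminescence was read 1 h after detection reagent, with 57 uM dopamine as the EC100 control.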
D2 PAM-2 – positive allosteric modulators of human D2 dopamine receptor. P14416. HEK293 T-REx D2, calcium flux, EC20 dopamine potentiation. potentiation, % at 10 µM. actives 0.34% (n = 340,000);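 active = potentiation over 3 SD above the plate norm, cut at about 30% in these data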
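Potentiation of an EC20 dopamine calcium response measured kinetically over 180 s, after a preceding 180 s compound-only read flagging agonists. Cells: inducible Hek293 Trex D2 line, 4000/well, cultured overnight at 30 C before dye loading.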
D3 arrestin ag – confirmation of human D3 dopamine receptor agonists, beta-arrestin; actives 4% (n = 2,300); DiscoveRx D3 beta-arrestin cells, luminescence, 90 min; shares compounds with D2 ag-2; Potency, µM (titrated, usually from 76.9 µM), hits mostly activators; note: nearly all actives have a fitted effect of over 70% in size
Target sequence (P35462 whole entry, looked up): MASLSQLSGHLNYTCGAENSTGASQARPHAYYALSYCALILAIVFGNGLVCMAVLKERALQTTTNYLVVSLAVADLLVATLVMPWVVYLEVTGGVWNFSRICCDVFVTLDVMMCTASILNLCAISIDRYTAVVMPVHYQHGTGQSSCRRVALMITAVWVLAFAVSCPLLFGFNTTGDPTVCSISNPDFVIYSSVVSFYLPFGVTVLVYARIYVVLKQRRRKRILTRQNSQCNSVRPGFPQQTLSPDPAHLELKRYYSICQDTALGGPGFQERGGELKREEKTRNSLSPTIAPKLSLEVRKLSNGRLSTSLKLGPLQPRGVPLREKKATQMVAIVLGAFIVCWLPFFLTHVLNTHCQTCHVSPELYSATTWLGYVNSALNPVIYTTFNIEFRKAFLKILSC
D2 ag-3 – D2 receptor agonism, beta-arrestin counterscreen; shares compounds with D2 ag-2; DiscoveRx PathHunter D2 beta-arrestin, luminescence, 90 min; response scale: percent relative to full dopamine signal; Potency, µM (top dose mostly 76.9 µM), actives largely listed as activators; actives 5.9% (n = 2,300); note: nearly all actives have a fitted effect of over 70% in size
Of the large screens only hits and unclear results are named; the others gave an inactive call (follow-up assays come after a bar, where shown); ! = not confirmed by another sample. Unless noted, calls come from the whole dose curve; as a rule, active = well fitted activation curve with a large enough effect; inconclusive = small, poorly fitted or top-dose-only effect; inactive = flat fitted curve, though single readings scatter.

CC(Sc1nnc(-c2ccccc2F)n1C1CC1)C(=O)N1CCCC1 (stereo not given)	none
CC(=O)c1cccc(OCC(O)CN2CCN(C(=O)c3ccco3)CC2)c1 (stereo not given)	D2 ag-1 inconclusive (no result: D2 antag, D2 ag-2, D2 PAM-2) | D3 arrestin ag inactive | D2 ag-3 inconclusive
O=C(Nc1cccc(Cl)c1Cl)c1cc(S(=O)(=O)N2CCCc3ccccc32)ccc1F	none (no result: D2 ag-1, D2 antag, D2 PAM-1)
CCOC(=O)CCNC(=O)N1CCC(CCOc2ccccc2)(C(=O)OCC)CC1	none (no result: D2 antag, D2 ag-2, D2 PAM-2)
CCN(CC)c1nn2c(=O)c(C(=O)NCCc3cccc(C)c3)cnc2s1	none (no result: D2 ag-1, D2 antag, D2 PAM-1)
Cc1ccc(S(=O)(=O)N2CCOCC2)cc1NC(=O)CNCc1cccnc1	D2 ag-1 48, D2 antag 60, D2 ag-2 77, D2 PAM-1 63 | D3 arrestin ag 3.5µM | D2 ag-3 35µM
OC(COc1ccccc1)CN1CCN(c2ncccn2)CC1 (stereo not given)	D2 antag 38.7 | D3 arrestin ag inactive | D2 ag-3 inactive
O=c1[nH]c(-c2ccco2)nc2sc3c(c12)CCCC3	D2 ag-2 52.1 | D3 arrestin ag inactive | D2 ag-3 inactive
Cc1nnc2c(Nc3cccc(O)c3)nc3ccccc3n12	none (no result: D2 ag-1, D2 antag, D2 PAM-1)
CCC(=O)N/C(N)=N/c1nc(C)c2cc(OC)ccc2n1	none (no result: D2 antag, D2 ag-2, D2 PAM-2)
COc1ccc2noc3c2c1C(=O)c1ccccc1-3	none (no result: D2 antag, D2 ag-2, D2 PAM-2)
Cc1c(O)c(=O)ccn1C	D2 antag 31!, D2 ag-2 57! | D3 arrestin ag inactive | D2 ag-3 inactive
CN1C/C(=C/c2ccsc2)C(=O)/C(=C/c2ccsc2)C1	D2 antag 44, D2 ag-2 69 | D3 arrestin ag inactive | D2 ag-3 inactive
COc1ccc(N=Cc2ccccc2O)cc1	none (no result: D2 antag, D2 ag-2, D2 PAM-2)
Cc1ccc(C(=O)NCC(=O)NCC(=O)OCC(=O)c2ccc(F)cc2)cc1	D2 ag-2 49 | D3 arrestin ag inactive | D2 ag-3 inactive
O=C(CN1CCN(c2ccccc2F)CC1)c1ccc2cc[nH]c2c1	none | D3 arrestin ag inactive | D2 ag-3 inactive
COc1ccc(Cl)cc1NC(=O)Cn1c(=O)n(Cc2ccco2)c(=O)c2cccnc21	none (no result: D2 ag-1, D2 antag, D2 ag-2, D2 PAM-1)
CCOc1cccc2sc(N3CCN(C(=O)C(C)(C)C)CC3)nc12	none (no result: D2 ag-1, D2 antag, D2 PAM-1)
Cc1cc(C)cc(NC(=O)Cc2c(C(=O)O)c(C)cn2C)c1	none (no result: D2 ag-1, D2 antag, D2 PAM-1)
Cc1cccc(C(=O)NC(=S)NNC(=O)c2ccc(Cl)cc2)c1	D2 ag-2 75 | D3 arrestin ag inactive | D2 ag-3 inactive
O=S(=O)(c1cc(Cl)ccc1Cl)N1CCc2ccccc21	D2 antag 37, D2 ag-2 61 | D3 arrestin ag inactive | D2 ag-3 inactive
COc1cc(-c2n[nH]c(=S)n2/N=C/c2cccn2C)cc(OC)c1OC	none | D3 arrestin ag inactive | D2 ag-3 inactive
COc1ccc(C(=O)NNC(=S)NC(=O)c2ccc(F)cc2)cc1Br	none (no result: D2 antag, D2 ag-2, D2 PAM-2)
COc1ccc(C(=O)NCCNC(C)=O)cc1S(=O)(=O)NCc1ccc(Cl)cc1	none
Cc1ccccc1OCCOCCN1CCCCCC1	none (no result: D2 antag, D2 ag-2)
COc1ccc(C(=O)Nc2cc(Cl)ccc2-n2cncn2)c(OC)c1OC	none | D3 arrestin ag inactive | D2 ag-3 inactive
O=[N+]([O-])c1cccnc1N1CCN(Cc2ccc3c(c2)OCO3)CC1	D2 ag-1 44, D2 antag 92, D2 ag-2 89 | D3 arrestin ag inactive | D2 ag-3 inconclusive
